Reference: PubChem BioAssay (EPA / NIEHS)
Results filed as inconclusive are left out. Calls of active or inactive are those of the source. Rule for the calls: active = hit-call score of the fitted dose curve at least 0.9, where 1 is the maximum; inconclusive = response in the unintended direction; inactive = score below 0.9.

What follows are compounds tested against rat Adrenergic Receptor, Alpha 2 (Adra2), Non-selective Binding, Adra2a (gene 25083) (UniProt P22909) (assay: NVS_GPCR_rAdra2_NonSelective: NovaScreen (NVS) G Protein-Coupled Receptor Assay for rat Adrenergic Receptor, Alpha 2 (Adra2), Non-selective Binding (AID 2283299)).
Chain of rat Adrenergic Receptor, Alpha 2 (Adra2), Non-selective Binding, Adra2a (gene 25083) (P22909 whole entry, looked up): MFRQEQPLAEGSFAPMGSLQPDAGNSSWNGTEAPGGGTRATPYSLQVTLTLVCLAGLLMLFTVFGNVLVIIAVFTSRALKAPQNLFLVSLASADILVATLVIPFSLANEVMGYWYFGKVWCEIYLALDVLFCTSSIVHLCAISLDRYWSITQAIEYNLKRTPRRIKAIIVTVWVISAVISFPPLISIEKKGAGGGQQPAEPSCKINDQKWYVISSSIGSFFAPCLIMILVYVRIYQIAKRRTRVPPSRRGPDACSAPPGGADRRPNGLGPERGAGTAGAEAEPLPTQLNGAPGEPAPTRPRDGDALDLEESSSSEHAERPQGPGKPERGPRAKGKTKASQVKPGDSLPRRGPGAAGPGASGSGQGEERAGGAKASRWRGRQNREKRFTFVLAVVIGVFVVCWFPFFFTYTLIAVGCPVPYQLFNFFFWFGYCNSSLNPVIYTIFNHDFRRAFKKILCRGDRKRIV
Protocol: NVS_GPCR_rAdra2_NonSelective is a biochemical, single-readout assay that uses extracted gene-proteins from Rat cortical membranes in a tissue-based cell-free assay. Measurements were taken 1.25 hours after chemical dosing in a 48-well plate.NVS_GPCR_rAdra2_NonSelective is one of one assay component(s) measured or calculated from the NVS_GPCR_rAdra2_NonSelective assay. It is designed to make measurements of radioligand binding, a form of binding reporter, as detected with scintillation counting signals by Filter-based radiodetection technology.Data from the assay component NVS_GPCR_rAdra2_NonSelective was analyzed into 1 assay endpoint. This assay endpoint, NVS_GPCR_rAdra2_NonSelective, was analyzed in the positive analysis fitting direction relative to DMSO as the negative control and baseline of activity. Using a type of binding reporter, loss-of-signal activity can be used to understand changes in the binding as they relate to the gene Adra2a. Furthermore, this assay endpoint can be referred to as a primary readout, because the performed assay has only produced 1 assay endpoint. To generalize the intended target to other relatable targets, this assay endpoint is annotated to the gpcr intended target family, where the subfamily is rhodopsin-like receptor.
Binding assays used specific radioligands (tritiated, iodinated) with non-radioactive competitive displacement ligands in agonist or antagonist protocols (as indicated) and various reference compounds and inhibitors to titrate specific binding to receptors and transporters. Most enzyme assays (CYPs, kinases, phosphatases, proteases, HDACs) used recombinant protein and specific substrates (fluorescence mostly, some colorimetric and radioactive) and inhibitors, followed by a biochemical separation of substrate and product. All assays for the biochemical HTS were initially run in duplicate at a single concentration (10 uM for CYP450 assays and 25 uM for all others). […] Each assay was run with positive and negative controls, and concurrent controls on every plate. The follow-up (secondary) screen tested active chemical-pairs in concentration series, as well as a few additional assays not tested in the primary screen, some selected negative inactives, and several cases re-run in the concentration series for confirmatory purposes.

AC50, active:
O=c1[nH]sc2ccccc12 1.55 µM, Clc1cc(Cl)c2c(c1)N=C1CCCCCN1C2 1.57 µM, CN(C)c1ccc(C(=C2C=CC(=[N+](C)C)C=C2)c2ccc(N(C)C)cc2)cc1 1.15 µM, COc1cccc([C@H](O)C2CCN(CCc3ccc(F)cc3)CC2)c1OC 1.58 µM, CCOC(=O)O[C@H](C)OC(=O)c1ccc2c(c1)cc(C(=O)NC1CCN(C(C)C)CC1)n2Cc1cc(-c2ccc(Cl)s2)on1 5.66 µM, CC/C(=C(/CC)c1ccc(O)cc1)c1ccc(O)cc1 36.3 µM, COc1ccc2cc(S(=O)(=O)N[C@H](CC(=O)N[C@H](Cc3ccc(CN4[C@H](C)CCC[C@@H]4C)cc3)C(=O)N(C)C(C)C)c3ccc4c(c3)OCO4)ccc2c1 23.9 µM, CCN(Cc1cccnc1)C(=O)c1cccc(Cl)c1[C@]1(C)C(=O)N(Cc2ccc(OC)cc2OC)c2ccc(Cl)cc21 6.92 µM, CCCCCCCCCCCC[N+](C)(C)C 19.1 µM, CCN(CC)C(=O)c1cc(S(=O)(=O)Cc2ccccc2)c(N2CCC(c3ccccc3)CC2)cc1N(CC)CCN(C)C 15.2 µM, NCc1cccc(C2CCN(C(=O)c3ccc(C#Cc4ccccc4F)o3)CC2)c1 14.4 µM
